# In PubChem BioAssay AID1851 (National Center for Advancing Translational Sciences (NCATS), 2009):
# “And” between values parts separate entries of the source, which are not always exact repeats. Equal values may be shown once. The whole screen tested about 16,000 compounds, of which about 5,700 (36%) were called active. Not shown: some 24% with an inconclusive outcome. Some of the results follow. Values without a mark were called inactive. Calls follow the shape of the dose curve; as a rule, active = well fitted curve in the direction sought with a large enough effect; inconclusive = small, poorly fitted or top-dose-only effect, or effect the other way; inactive = no such curve, though single readings can be large or run the other way. Square brackets hold non-standard residues; d marks the D form. Peptide text beside a SMILES is read from it.
# Target: Cytochrome P450 1A2 (Homo sapiens) (UniProt P05177)
# Test: Cytochrome panel assay with activity outcomes
# Conditions: recombinant CYP, pro-luciferin dealkylation, luminescence, p450-cyp1a2; series mostly up to 57.1 µM
# % is scaled to controls: 0 for no effect and ±100 for the full control effect.
# Sequence of Cytochrome P450 1A2 (Homo sapiens) (P05177 whole entry, looked up): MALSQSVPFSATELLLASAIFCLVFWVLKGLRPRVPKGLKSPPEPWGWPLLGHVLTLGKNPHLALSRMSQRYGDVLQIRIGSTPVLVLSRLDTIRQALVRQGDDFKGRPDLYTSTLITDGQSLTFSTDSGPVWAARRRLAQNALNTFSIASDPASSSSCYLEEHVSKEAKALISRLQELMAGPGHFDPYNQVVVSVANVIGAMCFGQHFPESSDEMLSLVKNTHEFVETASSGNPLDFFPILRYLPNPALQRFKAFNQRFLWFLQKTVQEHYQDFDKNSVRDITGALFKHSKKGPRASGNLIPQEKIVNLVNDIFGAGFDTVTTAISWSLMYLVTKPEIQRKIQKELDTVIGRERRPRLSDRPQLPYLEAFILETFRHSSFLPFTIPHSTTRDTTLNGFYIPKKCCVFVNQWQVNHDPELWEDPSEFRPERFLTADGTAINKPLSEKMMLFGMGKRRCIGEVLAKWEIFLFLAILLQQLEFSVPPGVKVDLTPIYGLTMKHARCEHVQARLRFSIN
SMILES,"activity, negative = inhibition",AC50
C=CCNC(=O)c1ccc(Cn2c(=S)[nH]c3cc4c(cc3c2=O)OCO4)cc1,–,8.91 µM (active)
N#CC1=C(N)OC2=C(CC/C2=C\c2ccccc2)C1c1ccccc1 (stereo not drawn),–,2.51 µM (active)
Cc1nn(-c2ccccc2)c(C)c1/C=N/NC(=O)c1cc(-c2ccc(Cl)s2)[nH]n1,–,14.1 µM (active)
CNC(=O)Oc1ccc2c(c1)[C@@]1(C)CCN(C)[C@@H]1N2C,–,inactive
CC(C)(CS)C(=O)N1CCC[C@H]1C(=O)O,10.1% [at 25.6 µM],–
O=c1c2c(-c3ccc(Cl)cc3)csc2nc2n1CCC2,–,1.26 µM (active)
CN(Cc1ccccc1)c1nc(-c2ccc([N+](=O)[O-])cc2)nc2ccccc12,–,1.58 µM (active)
COc1cc(C2C(C#N)=C(N)OC3=C2C(=O)CCC3)cc(OC)c1OC(=O)N1CCOCC1 (stereo not drawn),–,inactive
Clc1ccccc1-c1nc(N/N=C/c2cccnc2)c2ccccc2n1,–,0.141 µM (active)
O=C1c2cccc3c(Nc4ccccc4Cl)c([N+](=O)[O-])cc(c23)C(=O)N1CCO,–,1.78 µM (active)
CN(C)c1ccc(-c2nccc(NCc3ccccc3)n2)cc1,–,1.26 µM (active)
O=C(c1csnn1)N1CCC2(CC1)CN(c1ccncc1)C2,–,inactive
C/C(=N/Nc1ccc2ccccc2n1)c1ccccc1O,–,1.58 µM (active)
CC(=O)c1cnc2cc(C)nn2c1C,–,22.4 µM (active)
COc1ccc(Oc2ncc3nc(C)c(=O)n(C[C@H]4CCCO4)c3n2)cc1,–,12.6 µM (active)
C/C(CCN1CCCc2nc(C)c(C)cc21)=N\OC[C@@H](O)[C@@H]1O[C@@H]2OC(C)(C)O[C@@H]2[C@H]1O,1.1% [at 11.4 µM],–
O=C(CSc1nnc(CNc2ccccc2)o1)N1CCCc2ccccc21,–,12.6 µM (active)
O=[N+]([O-])/C=C/c1cn(Cc2ccccc2)c2ccccc12,–,3.55 µM (active)
Cc1ccc(OCCCC(=O)Nc2ccccc2C(F)(F)F)cc1,–,4.47 µM (active)
CCCCOc1ccccc1C1CC(=O)NC2=C1C(=O)CCC2 (stereo not drawn),–,inactive
CC(C)c1ccc(Cn2ccc3c4c(N)nc(NC5CC5)nc4ccc32)cc1,–,1.58 µM (active)
Cc1ccc(CCN2CC(C(=O)NCCN3CCOCC3)CC2=O)cc1 (stereo not drawn),–,inactive

SMILES,"activity, negative = inhibition",AC50
O=C(Nc1cccc(F)c1)N1CC[C@@]2(CCCN(C(=O)c3cc(C(F)(F)F)cc(C(F)(F)F)c3)C2)C1,–,inactive
Cc1c(-c2ccc(O)cc2)nn(-c2ccc(O)cc2)c1-c1ccc(OCCN2CCCCC2)cc1,–,12.6 µM (active)
CC(C)(C)NC[C@@H](O)c1ccc(O)c(CO)n1,10.1% [at 2.29 µM],–
Cc1c2cnccc2c(C)c2c1c1ccccc1n2CCOC(=O)c1ccccc1,–,0.0794 µM (active)
Cn1c(=O)c2[nH]c(CCC(=O)O)nc2n(C)c1=O,-3.23% [at 11.4 µM],–
Nc1cc(N)nc(SCC(=O)c2ccccc2)n1,–,inactive
CC(C)CO/N=C1/[C@H]2O[C@@H]2[C@@H](O)[C@H]2[C@H]1CCn1c(=O)n(C)c(=O)n12,8.17% [at 11.4 µM],–
CCCCCOc1ccc(NC(=O)C(=O)NCCC2=CCCCC2)cc1,–,inactive
COC(=O)CCCC(=O)O,-7.34% [at 2.29 µM],–
CC1=CC(=O)c2ccccc2C1=O,–,0.158 µM (active)
O=C(Nc1c2c(nn1-c1ccc(F)cc1)CS(=O)(=O)C2)C12CC3CC(CC(C3)C1)C2,–,inactive
CC(=O)Nc1ccc(S(=O)(=O)NC2(C(F)(F)F)NC(=O)N(c3ccc(Cl)cc3)C2=O)cc1 (stereo not drawn),–,inactive
COCC(=O)N1CCC[C@@]2(CCN(c3ncccn3)C2)C1,–,inactive
COc1ccc(-c2cc(-c3cc(F)ccc3O)[nH]n2)cc1OC,–,6.31 µM (active)
Nc1c(-c2ccccc2)cnn1-c1cccc([N+](=O)[O-])c1,–,3.55 µM (active)
FC(F)(F)c1ccccc1-c1nc(N2CCNCC2)c2ccccc2n1,–,10 µM (active)
O=C(O)/C=C\C(=O)Nc1ncn[nH]1,-8.55% [at 11.4 µM],–
COc1ccccc1NC(=S)NCCc1ccccc1,–,12.6 µM (active)
Cc1cc(C)c(S(=O)(=O)N2CCCCC2)c(C)c1N(C)S(=O)(=O)c1ccccc1,–,inactive
CCCCOC(=O)C1=C(C)Nc2ncnn2C1c1cc(OC)ccc1OC (stereo not drawn),–,inactive
Cc1cc(C)nc(NS(=O)(=O)c2ccc(N)cc2)n1,-4.94% [at 25.6 µM],–
O=[N+]([O-])c1cc(Cl)cc2c1nc(NCCO)c1ccccc12,–,0.02 µM (active)

SMILES,"activity, negative = inhibition",AC50
CCNCCCNCCCNCCCNCC,–,inactive
CC(C)(C)CNCCO,6.23% [at 2.29 µM],–
CCN(CC)CCOC(=O)C(c1ccccc1)c1ccccc1,–,5.01 µM (active)
COC(=O)CSc1nnc(-c2ccccc2OC)n1-c1ccc(C)cc1,–,inactive
COc1ccc(OC)c(Nc2nc(-c3cccc([N+](=O)[O-])c3)nc3ccccc23)c1,–,inactive
C/C(CC/C(C)=N/O)=N/O,-12.6% [at 2.29 µM],–
O=C(O)c1c(Cl)c(Cl)c(Cl)c(Cl)c1C(=O)Nc1ccc2cn[nH]c2c1,–,0.2 µM (active)
c1ccc(-c2cccc(N3CCC4(CCNCC4)CC3)c2)cc1,–,15.8 µM (active)
CN(C)Cc1cc(Cl)c(O)c(CN(C)C)c1,-10.7% [at 11.4 µM],–
CC(C)CO/N=C1/C[C@@H](O)[C@@H](O)[C@@H]2[C@H]3C(=O)N(c4ccc(F)cc4F)C(=O)[C@@H]3CC[C@@H]12,-0.174% [at 11.4 µM],–
CN(CC(=O)O)Cc1c[nH]c2ccccc12,-14.8% [at 11.4 µM],–
Cc1ccc(NC(=O)c2cc(N3C(=O)C4CC=CCC4C3=O)ccc2N2CCOCC2)cc1Cl (stereo not drawn),–,6.31 µM (active)
O=S(=O)(/N=C(/Nc1ccc(F)cc1F)c1ccc(Cl)cc1)c1ccccc1,–,inactive
O=C(O)C1=CC(=C(c2ccc(O)c(C(=O)O)c2)c2ccc(O)c(C(=O)O)c2)C=CC1=O,–,10 µM (active)
NCCCNCCCCNCCCN,–,inactive
O=C1[C@@H]2[C@H]3[C@H](O)[C@H](O)C/C(=N/OC[C@@H](O)COCc4ccco4)[C@H]3CC[C@H]2C(=O)N1c1ccc(F)cc1F,0.735% [at 11.4 µM],–
C[C@@]12CCC(=O)C=C1CC[C@@H]1[C@@H]2[C@H](O)C[C@]2(C)[C@@H]1CC[C@]2(O)C(=O)CO,-6.61% [at 25.6 µM],–
CNc1ncnc2c1ncn2[C@@H]1O[C@H](CO)[C@@H](O)[C@@H]1O,13.3% [at 25.6 µM],–
N#CC(CC(=O)O)=C(c1ccccc1)c1ccccc1,-14.5% [at 2.29 µM],–
O=C1SC(c2ccccc2)=C/C1=C\N1CCCCC1,–,1 µM (active)
N[C@H](CO)C(=O)NCC(=O)O (H-[dS]-Gly-OH),3.56% [at 2.29 µM],–
CN(Cc1ccco1)c1cc(-c2ccoc2)ncn1,–,inactive

SMILES,"activity, negative = inhibition",AC50
C#C[C@@]1(O)CC[C@@H]2[C@@H]3CCC4=CC(=O)CC[C@@H]4[C@H]3CC[C@]21C,–,inactive
COc1ccc(C(=O)n2c(SC)nc3cc4c(cc32)OCCO4)cc1,–,3.16 µM (active)
Cc1ccc(C)c(-c2cc(C(=O)Nc3nccs3)c3ccccc3n2)c1,–,0.891 µM (active)
CCn1c(C)nc2cc(S(=O)(=O)C(F)F)ccc21,–,5.01 µM (active)
CCNc1ncc2nc(-c3ccccc3)c(=O)n(CCC#N)c2n1,–,3.16 µM (active)
COc1ccc2nccc(C(=O)O)c2c1,-5.66% [at 25.6 µM],–
O=C(OCCN1CCCCC1)c1c[nH]c2ccccc12,–,12.6 µM (active) and 15.8 µM (active)
CN1CCN(S(=O)(=O)c2ccc3[nH]cc(C(=O)O)c(=O)c3c2)CC1,–,inactive
C[C@H](c1ccccc1)N1C(=O)[C@H]2[C@@H]3[C@H](O)[C@H](O)CC(=O)[C@H]3CC[C@H]2C1=O,-6.45% [at 11.4 µM],–
Clc1ccc2oc(-c3cccnc3)nc2c1,–,1.41 µM (active)
O=C(O)CS(=O)c1ccc2c3c(cccc13)C(=O)c1ccccc1-2 (stereo not drawn),–,0.0631 µM (active)
Cc1cccc(Nc2ccccc2C(=O)OCC(=O)N(C)C2CCS(=O)(=O)C2)c1C (stereo not drawn),–,inactive
COc1c(O)cc2c(c1O)[C@@H]1O[C@@H](CO)[C@@H](O)[C@@H](O)[C@@H]1OC2=O,-3.97% [at 25.6 µM],–
Cc1ccc(-n2nc3c(c2NC(=O)c2cccs2)CSC3)cc1,–,1.58 µM (active)
c1cncc(CNc2ncn[nH]2)c1,-7.88% [at 11.4 µM],–
CC(NC(=O)C1(C)CC1(Br)Br)C(C)(C)C (stereo not drawn),–,inactive
CCN(CC)CCNC(=O)c1cc(S(C)(=O)=O)ccc1OC,–,inactive
COc1ccccc1CN1CCC2(CC1)CCN(C(=O)c1cccn1C)CC2,–,inactive
CCCCCSc1nncc(=O)[nH]1,–,inactive
CC(C)(C)CNC(CO)C12CC3CC(CC(C3)C1)C2 (stereo not drawn),–,inactive
CCOc1cccc(OCCCNCCCOC)c1,–,8.91 µM (active)
CC(C)NC[C@H](O)c1ccc(NS(C)(=O)=O)cc1,–,inactive
